According to the supplement of paper PMC6555819:

Tests used:
Assay in all cases: PBM binding z-score (relative to random genomic background probes); higher = stronger binding; sequences stand for … in GC…GCGATTGACAGCGTAGAATGAAGG
[1] = tested on: PPARg:RXRa DBDmut IVT, anti-RXR (DBD mutation: RXRa K156A/R161A, NR concentration 270 nM, RXRa partner concentration 90 nM)
Outline: (§1)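 Binding z-scores were set against random background probes. The data came from custom Agilent 4×180K protein-binding microarrays carrying double-stranded probes with 34-nt variable regions, incubated 1 h with ligand-free nuclear receptor dimers. Partner-specific antibodies detected binding, and scanned fluorescence was regression-normalized.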

[2] = tested on: PPARg:RXRa IVT, anti-PPARg (NR concentration 270 nM, RXRa partner concentration 90 nM)
Outline: as §1

[3] = tested on: PPARg DBDmut:RXRa IVT, anti-PPARg (DBD mutation: PPARg1 K132A/R137A, NR concentration 270 nM, RXRa partner concentration 90 nM)
Outline: as §1

[4] = tested on: PPARg DBDmut IVT, anti-PPARg (DBD mutation: PPARg1 K132A/R137A, NR concentration 270 nM)
Outline: as §1

[5] = tested on: PPARg homodimer (NR concentration 180 nM)
Outline: as §1

[6] = tested on: PXR:RXRa (NR concentration 270 nM, RXRa partner concentration 90 nM)
Outline: as §1

[7] = tested on: PXR homodimer (NR concentration 270 nM)
Outline: as §1

[8] = tested on: RARa:RXR (NR concentration 270 nM, RXRa partner concentration 90 nM)
Outline: as §1

[9] = tested on: RARa homodimer (NR concentration 270 nM)
Outline: as §1

[10] = tested on: RARb:RXRa (NR concentration 270 nM, RXRa partner concentration 90 nM)
Outline: as §1

| Sequence | PBM binding z-score [1] | PBM binding z-score [2] | PBM binding z-score [3] | PBM binding z-score [4] | PBM binding z-score [5] | PBM binding z-score [6] | PBM binding z-score [7] | PBM binding z-score [8] | PBM binding z-score [9] | PBM binding z-score [10] |
| --- | --- | --- | --- | --- | --- | --- | --- | --- | --- | --- |
| GGAACGTGGGCAAGTTGATAGCAGAGTTTGATGG | 0.19 | -0.544 | -0.762 | -0.713 | -0.313 | -0.46 | 0.121 | -0.634 | -0.639 | -0.191 |
| CCTCGGAGTACAGAAGGTCAGAGCTGTCCGCTTT | 0.368 | -0.113 | -0.995 | -1.23 | 1.8 | 1.83 | 0.165 | 2.18 | 0.283 | 2.69 |
| GGAACGAGGGCATGTTGATAGCAGAGTTTGATGG | 2.6 | 1.79 | 0.588 | -0.313 | 0.877 | 0.633 | 0.542 | 0.117 | 0.262 | 1.81 |
| TAGAGTAGGTTAGGGGCATTCAGAATGGCGTCGA | 2.77 | 3.28 | 1.38 | 0.566 | 1.85 | 1.08 | 1.72 | 0.913 | 1.66 | 1.81 |
| ACTAACAGGCCAAGTTTGGGTCACTCAAACAAAG | 0.131 | 0.999 | -0.122 | 0.374 | 0.38 | 0.912 | -0.269 | 1.75 | -0.388 | 2.11 |
| CCTACTGGGCCAAAGGTCATTGAGTCCAATGCTC | 5.06 | 6.83 | 0.176 | -0.111 | 2.47 | 6.16 | 12.7 | 5.99 | 1.14 | 4.71 |
| TCTTGTACATCAAAGGTTAAGAAAGCCGAAGCCT | 1.6 | 1.77 | 1.53 | 0.483 | 1.01 | 1.73 | 0.178 | 2.66 | 0.601 | 2.15 |
| TCTTGTAGATCAACAGGAGGTTAAGAAGGATCGA | 1.57 | 0.719 | 0.516 | 0.84 | -0.0308 | 0.778 | -0.0185 | 0.915 | -0.325 | 0.474 |
| CGCACTAGGTCAAGGACAGTGAATCTCCGCACGC | 8.02 | 7.89 | 1.21 | 0.566 | 1.2 | 1.15 | 0.0235 | 1.92 | 0.00773 | 3.92 |
| CCTTACGGGTCACTGACAGGTTATTGCATTTGGA | 3.48 | 3.61 | 0.525 | 0.563 | 2.74 | 3.89 | 0.344 | 4.51 | 0.71 | 4.04 |
| CGTCCAGGGTCAAAGGTCAGTGAAGAGATGACGG | 2.45 | 5.28 | 0.657 | 0.0677 | 3.17 | 6.94 | 0.868 | 8.37 | 1.58 | 5.63 |
| CCTAGCAGGTCAATCTGGGTCACTCAAGGCTTGA | 5.78 | 6.18 | 1.08 | -0.626 | 2.33 | 5.31 | 0.0416 | 4.45 | 0.436 | 3.96 |
| CGACAAAGTTCAAGGTAACGTAACAGAAAGCAGC | 0.277 | 1.76 | 0.591 | 0.507 | 2.08 | 3.81 | 2.44 | 3.27 | 1.06 | 4.89 |
| CTCGAAAGGTCGTGCTCAGGTGCGTATACCAAAC | 0.285 | 1.52 | 0.6 | 0.566 | 0.856 | 3.09 | 0.43 | 3.46 | -0.163 | 3.75 |
| TAGCCTAGGTCATTGGGCCAGTATGGTACGCATC | 2.56 | 3.68 | 0.116 | 0.266 | 1.26 | 1.38 | -0.75 | 2.07 | -0.00791 | 3.44 |
| AGTCAAAGTACATCTAGGTAACGTAAGATATGCT | 0.968 | 2.23 | 0.568 | 1.11 | -0.552 | -0.0859 | 0.334 | -0.223 | 0.0853 | 0.801 |
| TCTGCTTGGTCAGTTGGTCAGCTAACGAGCTGCC | 0.546 | 0.646 | -0.341 | 0.287 | -1.35 | -0.535 | -1.14 | -0.645 | -1.41 | 0.775 |
| GCTAGTTGGTCAGTATAAGGTCACACACCGGTCG | 1.28 | 2.3 | 0.282 | 0.251 | 4.01 | 4.26 | 1.61 | 4.86 | 2.27 | 3.5 |
| CCTACTGGGCCATTCAGAGGTCATTGCTCATATG | 4.61 | 4.29 | -0.1 | -0.505 | 1.87 | 4.7 | 2.5 | 4.24 | 0.689 | 3.01 |
| CGAACTAGGTAAGAACAGGACAGTGAAGGATGAT | 3.73 | 2.52 | 0.465 | 0.0684 | 0.00147 | -0.257 | -0.137 | -0.362 | -0.184 | -0.143 |
| AGAATGAGGTTATTAAGGTCAGGGAATTGCGGTC | 4.18 | 4.42 | 1.61 | 0.235 | 2.65 | 5.11 | 11.1 | 4.38 | 1.85 | 3.79 |
| ACTAGTTGGCCAGCTGAGGTCACACACAATTCGG | 0.715 | 1.85 | 0.578 | 0.0549 | 2.34 | 4.59 | 1.49 | 4.57 | 0.503 | 3.19 |
| AGAATGAGGTTAAGATCATGGAAACAGAATACAT | 2.36 | 2.7 | 1.78 | 1.04 | 0.572 | 1.24 | 0.274 | 1.79 | 0.586 | 1.68 |
| GCGACTGGGGCAAAGCAGGTGACCATAAGGTTGG | 4.22 | 3.65 | -0.66 | -0.849 | 0.17 | -0.318 | -0.7 | 0.805 | -0.538 | 0.913 |
| TGTCAAAGTTCAAATGTAACGTAAGTATCCACAC | 0.32 | 4.15 | 1.72 | 2.11 | 2.82 | 5.13 | 4.03 | 3.93 | 2.08 | 5.02 |
